Source: PubChem BioAssay
A selection: hits, their analogues and other compounds. The true share with any hit is near 4.7%.
TRHR agonist: qHTS for Small Molecule Agonists and Allosteric Enhancers of Human TRH Receptor: Primary Screen for Agonists; TRHR cells, calcium flux fluo-8, FDSS agonist mode; activation, % at 2 µM; Thyrotropin-releasing hormone receptor (Homo sapiens), P34981; 0.18% of 360,000 active; also: 0% is about no effect
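In this calcium-flux screen, cells bearing human TRHR are dye-loaded with fluo-8, baselined for 10 cycles, then exposed to library compounds; positive kinetic calcium responses during the agonist phase mark hits, with TRH as control.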
D1 potentiator: Potentiators of Human D1 Dopamine Receptor: qHTS; HEK293 TREx D1 cells, calcium flux, dopamine EC20 potentiation; potentiation, % at 10 µM; 0.036% of 360,000 active; AID 504651, 2011; in the data active = potentiation above about 30%; also: 0% is about no effect
Target sequence (P21728 whole entry, looked up): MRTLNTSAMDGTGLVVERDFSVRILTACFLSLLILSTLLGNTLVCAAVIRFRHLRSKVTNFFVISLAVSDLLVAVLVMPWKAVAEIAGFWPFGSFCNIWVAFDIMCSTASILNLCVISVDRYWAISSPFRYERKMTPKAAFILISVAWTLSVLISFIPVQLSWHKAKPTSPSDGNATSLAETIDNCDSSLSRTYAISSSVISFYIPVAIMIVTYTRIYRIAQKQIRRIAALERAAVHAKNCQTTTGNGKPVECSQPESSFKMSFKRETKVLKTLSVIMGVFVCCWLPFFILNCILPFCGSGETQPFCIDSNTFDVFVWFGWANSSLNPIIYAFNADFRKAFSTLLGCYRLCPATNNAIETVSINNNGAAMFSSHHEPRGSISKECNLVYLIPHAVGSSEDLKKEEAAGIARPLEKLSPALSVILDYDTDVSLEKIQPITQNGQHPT
D1 antagonist: Antagonist of Human D 1 Dopamine Receptor: qHTS | D(1A) dopamine receptor (Homo sapiens), P21728 | HEK293 TREx D1 cells, calcium flux, dopamine EC80; stronger effect = lower value | activity change, negative = inhibition, % at 10 µM | 3.2% of 360,000 active | AID 504652, 2011; in the data active = activity change below about -30%; also: % is scaled to controls: 0 for no effect and ±100 for the full control effect
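Using tetracycline-induced force-coupled D1 Hek293 cells and a calcium dye, signals were followed for 180 s after compound, then for 180 s after EC80 dopamine, to detect inhibitors.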
TRHR enhancer: qHTS for Small Molecule Agonists and Allosteric Enhancers of Human TRH Receptor: Primary Screen for Enhancers. Thyrotropin-releasing hormone receptor (Homo sapiens), P34981. TRHR cells, fluo-8 calcium fluorescence, EC20 TRH enhancement. enhancement, % at 2 µM. 0.66% of 360,000 active; in the data active = enhancement above about 30%; also: 0% is about no effect
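Enhancer read-out: after compound pinning and an initial kinetic agonist-mode read, an EC20 of TRH (10 nM final) was injected and fluo-8 calcium signal (Ex 480/Em 530) followed at 1 s/cycle for 100 cycles in TRHR-expressing cells.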
D1 ag: Allosteric Agonists of the Human D1 Dopamine Receptor: qHTS | activation, % at 2 µM | 1% of 360,000 active | HEK293 T-REx D1 cells, calcium flux, agonist mode; also: 0% is about no effect
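Agonism was scored from calcium flux recorded over 180 s (1 read/s) after pintool compound addition, following a 10-cycle baseline. Cells were inducible force-coupled HEK293 TREx D1, plated overnight at 30 C and loaded with no-wash calcium dye.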
The depositor's hits bear a star; x = no result given; ! = not active in a repeat. Rule as the data show it, unless noted: active = activation above about 30%; inactive = the rest.

SMILES | TRHR agonist | D1 potentiator | D1 antagonist | TRHR enhancer | D1 ag
O=C(/C=C/c1cn(CC(O)CN2CCCCCC2)c2ccccc12)c1ccc(Br)cc1 (configuration not stated) | 7 | -5 | -3 | 5 | 45*
COc1ccc2nc(N(Cc3cccnc3)C(=O)Cc3ccccc3)sc2c1 | -1 | -1 | x | 3 | 18
CC(=O)Nc1ccc(S(=O)(=O)N2CCN(c3ccc(C)c(C)c3)CC2)cc1 | 1 | -4 | -3 | -2 | 1
Cc1ccc(NC(=O)C(=O)NCc2ccc(/C=C(/C#N)C(=O)NCc3cccnc3)o2)cc1 | -1 | -11 | -29 | 9 | 13
C/C(=N\N=C(N)N)c1ccc(Cl)cc1Cl | 1 | -10 | -36* | 4 | 13
CC(C)N(Cc1cnn(C)c1)Cc1nc(COc2ccccc2)no1 | 0 | 3 | 0 | -2 | -1
COc1cccc(-c2nc3c(C#N)c[nH]n3c2NC2CCCC2)c1OC | 0 | -3 | -52* | -8 | 6
O=C(CSc1nnc(-c2ccncc2)o1)NC1C2CC3CC(C2)CC1C3 (configuration not stated) | 0 | -4 | 5 | 31* | 2
Cc1ccc(N=Cc2sc(O)c3ccccc23)c(C)c1 | 10 | -1 | -5 | -4 | 47*
Cc1c(Cl)ccc2sc(N3CCN(C(=O)c4ccco4)CC3)nc12 | 0 | -1 | x | 0 | 1
CC1CCCN(CCCNC(=O)c2ccc3c(c2)N(Cc2ccc(F)cc2)C(=O)c2ccccc2S3=O)C1 (configuration not stated) | 3 | 1 | 4 | -6 | 39*
Cc1ccc(NC(=O)COc2ccccc2)cc1S(=O)(=O)N1CCCCCC1 | 1 | 0 | -2 | -16 | 10
CCCc1cc(C(=O)NCc2ccccc2)no1 | 0 | -5 | -6 | -2 | -1
CN(C(=O)c1cc2sccc2n1C)C1CCCCC1 | 0 | 2 | -35* | -1 | 3
O=C(O)CC1(CC(=O)Nc2ccc3ccccc3n2)CCCCC1 | 0 | -3 | 2 | 32* | 1
O=C(CCCN1C(=O)S/C(=C\C=C\c2ccccc2)C1=O)Nc1ccc(O)cc1 | -1 | 0 | -31* | 5 | 14
COc1ccc2nc(N3CCCC3)c(C#N)cc2c1 | 20 | -7 | -12 | -2 | 41*
Cc1ccc2oc3c(c(=O)c2c1)C(c1ccc(O)cc1)N(c1nc(C)c(C)s1)C3=O (configuration not stated) | 1 | 2 | -2 | 0 | 0
CCN(CC)c1ccc2c(O)cc(=O)oc2c1 | 0 | -2 | -8 | 0 | 1
Cc1ccc(NS(=O)(=O)c2ccc3[nH]c4c(c3c2)CCCC4)cc1N(C)C | 0 | -1 | 4 | 11 | -1
Cc1ccc(C(=O)N2CCN(c3ccc(NC(=O)c4cccnc4)cc3)CC2)cc1 | 1 | -6 | -31* | 4 | -1
CCOC(=O)N1CCc2c(sc3nc[nH]c(=O)c23)C1 | 0 | -2 | -31* | 2 | 2
COc1ccc(OC)c(C2=C/C(=C/c3ccccn3)C(=O)O2)c1 | 0 | -10 | -56* | 8 | 189*
Cc1c(C(=O)N(Cc2ccc(Cl)cc2)CC2CCCO2)oc2ccc(F)cc12 (configuration not stated) | 2 | 3 | 3 | 0 | 15
CCc1ccc(-c2nc(CN3CCC(C(=O)NCc4ccccc4OC)CC3)c(C)o2)cc1 | 0 | -6 | -17 | 12 | 41*
SMILES | TRHR agonist | D1 potentiator | D1 antagonist | TRHR enhancer | D1 ag
Cc1cc(C)cc(N/C(N)=N/c2nc(C)cc(C)n2)c1 | 10 | -15 | -28 | 0 | 25
CC(=O)N1N=C2/C(=C/c3ccccc3)CCCC2C1c1ccccc1 (configuration not stated) | -1 | 0 | -11 | 31* | 6
CC(C)N=C(NC#N)SCc1ccccc1 | -1 | -4 | -47* | -3 | 2
CC(C)c1ccc(NC(=O)c2ccc(=O)n(Cc3ccccc3)c2)cc1 | 0 | 2 | x | 3 | 5
O=C(Nc1ccc(Cc2ccncc2)cc1)c1ccc(Cl)c([N+](=O)[O-])c1 | 0 | -6 | -34* | 1 | 8
Cc1ccc(NC(=O)/C(C#N)=C/c2ccc(C)s2)c(C)c1 | 0 | -2 | 4 | -5 | 43*
CC(=O)c1ccc(N2CCN(C(=O)c3cc4cc5cc(C)ccc5nc4s3)CC2)cc1 | 1 | 1 | -9 | 49* | 0
O=C(NCCc1ccccc1)/C(=C\c1cccc([N+](=O)[O-])c1)NC(=O)c1ccco1 | -1 | -4 | -34* | 0 | 4
O=C(Nc1nc2c(s1)CCCC2)c1ccc(N2C(=O)CCC2=O)cc1 | 0 | -7 | -71* | 25 | 3
O=C(c1ccccc1)N1CCc2cc(CNS(=O)(=O)c3ccc(Cl)s3)ccc21 | -1 | 0 | 3 | -1 | 2
Cc1cc(Nc2cc(Cl)ccc2C)n2nc(Cc3ccccc3)nc2n1 | -2 | 0 | -8 | 0 | 6
CCOc1ccc(S(=O)(=O)N2CCC(C(=O)OCc3cccc(OC)c3OC)CC2)cc1 | 3 | -4 | 0 | -5 | 22
CCOC(=O)CC1=C(C#N)C(c2cccnc2)C(C(=O)OCC)=C(N)O1 (configuration not stated) | 0 | 0 | 1 | 1 | 3
Cc1cccn2c(=O)c(C(=O)NCCc3ccc(S(N)(=O)=O)cc3)c(O)nc12 | 0 | 0 | 6 | -1 | 0
CCCCN(C)CCCNC(=O)c1cc(-c2cccnc2)nc2ccccc12 | 0 | 3 | -59*! | 10 | 2
CCN(CC)S(=O)(=O)c1ccc2[nH]cc(C(=O)NCCC3=CCCCC3)c(=O)c2c1 | -1 | -10 | -34* | 4 | 4
Cc1nn(-c2c(Cl)cc(Cl)cc2Cl)c(=O)c2ccccc12 | -1 | -2 | 3 | 2 | 74*
CCCN1CCC(=O)N([C@H](CSc2ccc(OC)cc2)CC(C)C)CC1 | 0 | -2 | -34* | -6 | 0
CCN(CC)Cc1c(-c2ccccc2)[nH]c2ccc(C)cc2c1=O | 0 | -13 | -48* | 10 | 0
